Eya2 phos inh = Eya2 (human) phosphatase inhibition; AID 488837; recombinant Eya2, OMFP fluorescence dephosphorylation (OMFP is methylfluorescein phosphate); 0.006% of 330,000 active; Potency, µM (top dose mostly 76.9 µM), without a hit: at the top dose activity, negative = inhibition, hits mostly inhibitors; note: % is set by controls: 0 for no effect and ±100 for the full control effect
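Eya2 (0.2 uM) preincubated 10 min at ambient with compound, then OMFP substrate added at 50 uM; 10 min reaction in 50 mM HEPES pH 7.5, 50 mM NaCl, 5 uM MgCl2, 0.05% BSA, 1 mM DTT. Fluorescence read at Ex 485/Em 525 nm.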
MmCpn inh = M. maripaludis TRiC chaperonin inhibition; purified Mm-Cpn ATPase, ADP Transcreener TR-FRET; 0.031% of 330,000 active; Potency, µM (doses to about 76.9 µM), for the others: at the top dose activity, negative = inhibition, hits mostly inhibitors; note: % is set by controls: 0 for no effect and ±100 for the full control effect; nearly all actives have a fitted effect of over 80% in size
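ATPase read-out: TR-FRET ADP immunoassay (anti-ADP Eu cryptate vs ADP-d2), ex 320 nm, em 590/665 nm; signal drops as ADP forms. Enzyme 25 nM, ATP 10 uM, 30 min at 37°C after 10 min compound preincubation.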
a7 integrin act = integrin-mediated muscular dystrophy alleviation activation. alpha7betagal myoblasts, beta-gal FDG fluorescence, 48 h. AID 624291. 0.064% of 350,000 active. Potency, µM (highest dose often 38.3 µM), inactives show at the top dose activation, most hits filed as activators;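 note: 100% = response of the positive control SU9516; nearly all actives have a fitted effect of over 60% in size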
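alpha7betagal+/- myoblasts (passage 13, 250/well) treated 48 h at 37C with compounds at 1:260 dilution of DMSO stock. Lysed, then beta-galactosidase activity read as FDG fluorescence (ex 480/em 540) after 30 min, with pre-read for autofluorescence.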
p53 reactivator = restores transcriptional activity of mutant p53; H1299 p53-A138V BP100-luciferase reporter, luminescence, 24 h; Potency, µM (highest dose often 92.2 µM), inactives show at the highest dose activity change, positive = activation, most hits filed as activators; 0.063% of 320,000 active; AID 504706; note: % of control where 0% means no effect; nearly all actives have a fitted effect of over 45% in size
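H1299 (p53-null), stable ts p53-A138V + BP100-Luc; 1000 cells/well, Opti-MEM/10% FBS; cpd 4 pt, 1:5; 24 h, 37 deg C, 5% CO2; detection reagent 10 min RT; luminescence.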
ClpP mod = qHTS Assay for Activators of ClpP; ATP-dependent Clp protease proteolytic subunit (Bacillus subtilis (strain 168)), P80244; purified B. subtilis ClpP, FRET peptide cleavage, 20 min; Potency, µM (doses to about 57.5 µM), inactives show at the top dose activity change, negative = active; 1.9% of 340,000 active; active = well fitted falling curve with a large enough effect; inconclusive = small, poorly fitted or top-dose-only effect; inactive = no such curve, though single readings can be large or run the other way; note: the source files actives as falling curves though it sought activators and does not explain the sign; nearly all actives have a fitted effect of over 65% in size
Target sequence (P80244 whole entry, looked up): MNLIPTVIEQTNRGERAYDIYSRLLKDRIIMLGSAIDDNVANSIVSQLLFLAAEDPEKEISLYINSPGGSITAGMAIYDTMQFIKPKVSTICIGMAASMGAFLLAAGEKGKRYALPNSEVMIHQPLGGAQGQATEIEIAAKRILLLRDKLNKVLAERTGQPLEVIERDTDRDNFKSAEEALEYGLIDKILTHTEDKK
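ClpP 10 microg/mL final, pH 8 Tris/KCl buffer with BSA, glycerol, Tween-20; compound pinned in; FRET-FV substrate; RT 20 min; Ex320/Em430; ΔFRET vs ADEP 5.8 microM, DMSO, no enzyme.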
USP2a inh = blocks human ubiquitin-specific protease USP2a. O75604. USP2 core, Ub-CHOP2 coupled fluorogenic reporter, 485/531. Potency, µM (highest dose often 38.3 µM), without a hit: at the top dose activity change, negative = inhibition, hits mostly inhibitors. 0.01% of 330,000 active;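 note: plate controls were DMSO wells for no effect and full inhibition by NEM control for full effect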
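USP2 core (10nM final) preincubated 30min RT with compound in 20mM Tris-HCl pH 8.0, 2mM CaCl2, 2mM beta-mercaptoethanol, 0.05% CHAPS; 25nM Ub-CHOP2 plus 25nM reporter substrate added, fluorescence (Ex485/Em531) read after 60min.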
* hit, by the source's call; ? = inconclusive; . = no result shown; [ ] = another dose, or the depositor's remark. This excerpt belongs to a sample that is enriched for hits. Unless noted, calls come from the whole dose curve; as a rule, active = well fitted curve in the direction sought with a large enough effect; inconclusive = small, poorly fitted or top-dose-only effect, or another doubt; inactive = no such curve, though single readings can be large; an effect the other way counts as inactive or inconclusive. Potency is the fitted concentration of half-maximal effect.

SMILES	Eya2 phos inh	MmCpn inh	a7 integrin act	p53 reactivator	ClpP mod	USP2a inh
OC(c1ccccc1)(c1nc(-c2ccc3ccccc3c2)cs1)C(F)(F)F (centres undefined)	.	.	.	.	-19%	.
Clc1ccc2[nH]c3c(NCCCN4CCOCC4)ncnc3c2c1	3%	0%	-60%	-1%	20µM*	1%
CC(C)(C)C(=O)Nc1ccc2oc(-c3cc(F)c(F)cc3Cl)nc2c1	-43%	-1%	16%	?	32µM*	-1%
CCC[n+]1c(/C=C/c2c(OC)cc(OC)cc2OC)ccc2ccccc21	.	.	.	.	1%	.
COc1ccc(C(=O)N(Cc2ccccc2)Cc2ccc(OC)c(COc3ccc(NC(C)=O)cc3)c2)cc1	.	.	.	.	-2%	.
O=C(NCC(c1ccco1)N1CCc2ccccc2C1)c1ccc(Br)cc1 (centres undefined)	18%	-3%	11%	3%	25µM*	1%
COc1ccccc1S(=O)(=O)N1CCN(c2nc(-c3cccs3)nc3ccccc23)CC1	.	.	.	.	4%	.
N#Cc1ccc(S(=O)(=O)NCC(=O)OCC(=O)N2CCCC2=O)cc1	-1%	1%	-5%	0%	14µM*	1%
COC(=O)c1c(N2C(=O)Nc3ccccc3N2O)sc(C)c1C	9%	-12%	19%	2%	-1%	4%
Cc1ccc(Cl)cc1N1C(=O)N(Cc2ccc(C#N)cc2)c2ccccc2S1(=O)=O	.	.	.	.	-1%	.
O=C(CN1C(=O)COc2ccc(S(=O)(=O)NC3CCCC3)cc21)NCc1ccccc1Cl	.	.	.	.	3%	.
CCOc1ccccc1CNC(=O)c1cc2oc3ccccc3c2n1C	-14%	-4%	-47%	-1%	20µM*	-1%
Cc1ccccc1-c1ccc(C(=O)NCc2ccccc2)o1	7%	0%	29%	20%	4%	-5%
O=C1CSC(c2cn(-c3ccccc3)nc2-c2cc3ccccc3oc2=O)N1Cc1ccccc1 (centres undefined)	-16%	1%	24%	-3%	28µM*	3%
CN(CCO)c1nc(-c2cccs2)nc2ccccc12	.	.	.	.	7%	.
N#Cc1cccc(NC(=O)COC(=O)Cn2nc(-c3ccccc3)oc2=O)c1	1%	-1%	20%	2%	-3%	1%
CN(C(=O)COC(=O)c1ccc2ccccc2n1)c1ccccc1	-9%	1%	25%	3%	10µM*	1%
O=C(CSc1ncnc2ccccc12)c1ccc2c(c1)OCCO2	-6%	20µM*	-31%	?	2%	-1%
COc1ccc2c3c(c(=O)oc2c1OCC(=O)O)CCCC3	-7%	-6%	21%	-1%	20µM*	0%
O=C(NCc1ccc(Cl)cc1)c1cc2ccccc2oc1=O	-3%	1%	-25%	?	20µM*	2%
Cc1ccc(OC(=O)CSc2nnc(-c3ccc4c(c3)OCO4)o2)c(C)c1	.	.	.	.	-23%	.
CCOc1ccc(NC(=O)Nc2nnc(CC)s2)cc1	-2%	-2%	8%	6%	28µM*	3%
CCCCNC(=O)c1cc2c(=O)n3cccc(C)c3nc2n1C	6%	3%	.	-5%	.	2%
N#Cc1nc(-c2ccco2)oc1N1CCCC1	2%	0%	-17%	-9%	?	1%
CCOC(=O)c1sc(Nc2nc3cc4c(cc3s2)OCO4)cc1C	-34%	-17%	-6%	?	28µM*	-11%
SMILES	Eya2 phos inh	MmCpn inh	a7 integrin act	p53 reactivator	ClpP mod	USP2a inh
CC1CCN(C(=O)Nc2ccc3nc(-c4ccco4)c(-c4ccco4)nc3c2)CC1	.	.	.	.	-4%	.
CCCN1CNc2c(c(=O)[nH]c(=S)n2CCc2cc(OC)ccc2OC)C1	.	.	.	.	2%	.
CCOc1ccc(NC(=O)c2cc(S(=O)(=O)N3CCc4ccccc43)ccc2F)cc1	.	.	.	.	-5%	.
Cn1cc(-c2ccc(C(=O)Nc3cccc(Oc4ccccc4)c3)c3occc23)cn1	.	.	.	.	22µM*	.
Cc1ccc2c(c1)[nH]c1c(=O)n(CCCN3CCOCC3)cnc12	22%	-2%	9%	5%	28µM*	-1%
N#Cc1c(N2CCCCC2)nc(N2CCCCC2)c2c1CCN(Cc1ccccc1)C2	17%	-2%	-35%	14%	11µM*	0%
